Laboratory results as given in PubChem BioAssay AID624296 (National Center for Advancing Translational Sciences (NCATS), 2012).
In all, about 350,000 compounds went through this assay and about 9,900 (2.8%) were called active. Where a call stands in place of a potency, no number is given. About 15% were inconclusive and are not listed. Calls come from the whole dose curve; as a rule, active = well fitted activation curve with a large enough effect; inconclusive = small, poorly fitted or top-dose-only effect; inactive = no such curve, though single readings can be large or run the other way. The sample as a whole holds a higher share of actives than the screen did.
Potency is the fitted concentration of half-maximal effect.

Assay: A quantitative high throughput screen for small molecules that induce DNA re-replication in MCF 10a normal breast cells. Note: nearly all actives have a fitted effect of over 50% in size.
Settings: MCF 10A DNA re-replication, Hoechst nuclear intensity, 48 h; series mostly up to 46.1 µM
For `COc1ccc(C(=O)N(C)Cc2ccc(OC)c(OC)c2OC)cc1S(=O)(=O)N1CCOCC1`, the Potency was “inactive”.
With `COc1cccc(N2CCN(CC(=O)Nc3ccnn3C3CCCC3)CC2)c1` the Potency was “inactive”.
With `Cc1noc(C)c1S(=O)(=O)N(C)C[C@H]1Oc2ccc(NC(=O)C3CCCCC3)cc2C(=O)N([C@H](C)CO)C[C@@H]1C` the Potency was “inactive”.
With `CCOC(=O)N1CCN(CC(=O)c2c(C)[nH]c3ccccc23)CC1` the Potency was “inactive”.
In the case of `O=C(Nc1ccnc(-c2ccncc2)n1)c1cccs1`, the Potency is reported as 0.259 µM (active).
In the case of `COc1ccc(OC)c(Cc2cnc3nc(N)nc(N)c3c2C)c1`, the Potency is reported as “inactive”.
With `CCCc1cc(=O)oc2cc(OCC(=O)Nc3ccc(CN4CCOCC4)cc3)c(Cl)cc12` the Potency was “inactive”.
For `CN(C)CCCn1c(N)c(C#N)c2nc(C#N)c(C#N)nc21`, the Potency was 7.31 µM (active).
For `CCOc1cccc(=O)c2c(C)n(CC3CCCO3)c(C)c12` (stereo not given), the Potency was “inactive”.
For `CC(=O)N1CCc2c(sc(NC(=O)CCS(=O)(=O)c3ccc(C)cc3)c2C(N)=O)C1`, the Potency was 3.26 µM (active).
With `COc1ccc(Cl)cc1C(=O)NNC(=S)NC(=O)/C=C/c1ccco1` the Potency was “inactive”.
With `O=C(CN1CCC(O)(c2ccccc2)CC1)Nc1ccc2c(c1)OCCO2` the Potency was “inactive”.
For `OC(COc1ccc(Br)cc1)CN1CCCC1` (stereo not given), the Potency was “inactive”.
In the case of `CC(=O)Nc1ccc(C(=O)N(C2=NC(C)CS2)c2ccc(Cl)cc2)cc1` (stereo not given), the Potency is reported as 5.17 µM (active).
In the case of `COc1cc(NC(=O)c2cccnc2SC)cc(OC)c1`, the Potency is reported as “inactive”.
For `CCN(CC)S(=O)(=O)c1ccc(CNC(=O)CN2C(=O)NC3(CCc4ccccc43)C2=O)cc1` (stereo not given), the Potency was “inactive”.
With `COc1ccc(/C=N/NC(=O)c2cccc(C(F)(F)F)c2)cc1` the Potency was “inactive”.
For `COC(=O)C1=CO[C@@H](O[C@@H]2O[C@H](CO)[C@@H](O)[C@H](O)[C@H]2O)C2C1C[C@H](O)[C@@H]2C` (stereo not given in full), the Potency was “inactive”.
With `COc1cc2ccccc2cc1C(=O)Nc1ccc(NC(=O)c2cccs2)cc1` the Potency was “inactive”.
For `CC(=O)Nc1ccc(SC[C@H](Cc2ccccc2)N2CC[C@@H](C)CCC2=O)cc1`, the Potency was “inactive”.
With `O=c1cc(N2CCCCC2)c(-c2ccccc2)nn1Cc1cccc(F)c1` the Potency was 20.6 µM (active).
For `Cc1ccc(-c2cc(=O)c3ccc(F)cc3[nH]2)cc1`, the Potency was “inactive”.
For `Cc1onc(-c2c(F)cccc2Cl)c1C(=O)N(C)CC(=O)Nc1cccc(F)c1`, the Potency was “inactive”.
For `CCn1nc(NC(=O)c2ccco2)c2cc3ccc(C)cc3nc21`, the Potency was 8.91 µM (active).
In the case of `O=C(CSc1nc2[nH]c(=O)[nH]c(=O)c2s1)Nc1cccc(F)c1`, the Potency is reported as “inactive”.
In the case of `CCOC(=O)[C@@H]1[C@H]2COc3ccc(Br)cc3[C@H]2N2C(=O)N(c3ccc(C)cc3)C(=O)[C@@]12C`, the Potency is reported as “inactive”.
With `CC[C@]12c3[nH]c4ccc(OC)cc4c3CCN1C(=O)C(CC(=O)NCCN1CCOCC1)C[C@@H]2C(=O)N1CCN(C(=O)C2CC2)CC1` (stereo not given in full) the Potency was “inactive”.
In the case of `COc1ccc(Nc2ccc([N+](=O)[O-])cn2)cn1`, the Potency is reported as “inactive”.
With `Cc1cc(C)cc(NC(=O)C(c2ccccc2)N2CCN(CC(=O)N3CCCC3)CC2)c1` (stereo not given) the Potency was “inactive”.
For `CCOc1ccc(C(=O)Nc2cc(OC)ccc2OC)cc1`, the Potency was “inactive”.
In the case of `Cc1cccc(C(=O)NCC(=O)OCC(=O)N2CC3(C)CC2CC(C)(C)C3)c1` (stereo not given), the Potency is reported as “inactive”.
With `CC1CCN(C(=S)c2cccc(O)c2)CC1` the Potency was 1.46 µM (active).
With `COc1cc(OC)c(N2CC(C(=O)Nc3cc(Cl)ccc3N3CCOCC3)CC2=O)cc1Cl` (stereo not given) the Potency was 18.4 µM (active).
In the case of `CC(C)(C)c1ccc(C(=O)NCC(=O)OCN2C(=O)c3ccccc3C2=O)cc1`, the activity, positive = re-replication is reported as -182% [at 0.0737 µM] (inactive).
With `O=C(OCCOc1ccccc1Cl)c1cc(S(=O)(=O)N2CCCCC2)ccc1N1CCOCC1` the Potency was “inactive”.
With `N#Cc1ccccc1NC(=O)COc1c(Br)cc(Br)c2cccnc12` the Potency was 25.9 µM (active).
In the case of `CC(C)(C)[C@H]1C=C(C(=O)NCc2ccccc2)O[C@@H](OCc2ccc(CO)cc2)C1`, the Potency is reported as “inactive”.
For `O=C(CSc1ccccc1)Nc1cc(Cl)ccc1Oc1ccccc1`, the Potency was “inactive”.
For `C#CCOCCOCCOCCNc1nc(N2CCN(C(=O)[C@H](CCCN=C(N)N)n3cc(C(N)[C@@H](C)CC)nn3)CC2)nc(N2CCN(C(=O)[C@H](CO)n3cc([C@@H](N)C(C)C)nn3)CC2)n1` (stereo not given in full), the Potency was “inactive”.
For `Cc1cccc(NC(=O)c2sc3nc4c(c(-c5ccco5)c3c2N)CCC4)c1`, the Potency was 13 µM (active).
In the case of `COc1ccc(-c2csc(NC3OC(=O)c4ccccc43)n2)cc1` (stereo not given), the Potency is reported as 11.6 µM (active).
For `Cc1ccc2nc(-c3ccncc3)cc(C(=O)Nc3ccc(OC(F)F)cc3)c2c1`, the Potency was 14.6 µM (active).
With `CSCCC(NS(=O)(=O)c1ccc(C)cc1)C(=O)N(C)CC(=O)Nc1ccccc1Br` (stereo not given) the Potency was “inactive”.
For `CC(=O)c1c(N2CCN(c3ccc(F)cc3)CC2)nc(=S)n(-c2ccccc2)c1C`, the Potency was “inactive”.
With `COc1ccccc1-c1nn(Cc2ccccc2)cc1C(=O)N1CCN(c2ncccn2)CC1` the Potency was “inactive”.
With `O=C(NNC(=O)c1ccc(Cl)nc1)c1ccc(Br)cc1` the Potency was “inactive”.
In the case of `CC(C)(C)OC(=O)NCCCCCNC(=O)c1[nH]cnc1C(=O)Nc1nccs1`, the Potency is reported as “inactive”.
In the case of `COc1cccc(CNC(=O)Cc2csc(Nc3nc(=S)[nH]c4ccccc34)n2)c1`, the Potency is reported as “inactive”.
In the case of `CCS(=O)(=O)C1=NSC2=NC(=O)/C(=C\c3ccc(OS(=O)(=O)c4ccccc4)cc3)C(=N)N21`, the Potency is reported as “inactive”.
With `Cc1c(O)c(C)c2c(c1O)C(=O)C[C@@H](c1ccccc1)O2` the Potency was “inactive”.
In the case of `O=C(NCCc1ccccc1)C1CCN(S(=O)(=O)c2ccc(Br)s2)CC1`, the Potency is reported as “inactive”.
In the case of `Cc1cc(C)cc(NC(=O)CN2C(=O)c3ccccc3C2=O)c1`, the Potency is reported as “inactive”.
For `CCCCNC1(C#N)CCN(Cc2ccccc2)CC1`, the Potency was “inactive”.
For `Cc1ccc(S(=O)(=O)N(C)C)cc1NC(=O)c1ccc(-n2cncn2)c([N+](=O)[O-])c1`, the Potency was “inactive”.
In the case of `CCC1([N+](=O)[O-])COC(c2ccc(C)cc2)OC1` (stereo not given), the Potency is reported as “inactive”.
With `O=C(N/N=C\c1cc2c(cc1Cl)OCO2)c1ccc(Br)s1` the Potency was 5.8 µM (active).
In the case of `CC/C(=C(/c1ccccc1)c1ccc(OCC[N+](C)(C)C)cc1)c1ccccc1`, the Potency is reported as “inactive”.
For `COc1ccc2c(c1)C=CC1(O2)N(CCO)c2ccccc2C1(C)C` (stereo not given), the Potency was 20.6 µM (active).
In the case of `COc1ccc(CNC(=O)c2cc3c(=O)n4ccccc4nc3n(CC3CCCO3)c2=N)cc1` (stereo not given), the Potency is reported as 9.2 µM (active).
For `CCOC(=O)c1ccccc1NS(=O)(=O)c1ccc(OC)cc1`, the Potency was 16.4 µM (active).
In the case of `CCC(=O)N(Cc1cc2cc(OC)ccc2[nH]c1=O)c1ccccc1C`, the Potency is reported as “inactive”.
With `Cc1cc(/C=N/NC(=O)c2cccnc2)c(C)n1CC(C)C` the Potency was “inactive”.
In the case of `Cc1ccc(NCc2n[nH]c(=S)n2-c2ccccc2)cc1Cl`, the Potency is reported as “inactive”.
With `CC(=O)Nc1ccc(NC(=O)CN2CCCC(C)C2)c(Cl)c1` (stereo not given) the Potency was “inactive”.
In the case of `Cc1ccc(C(=O)Nc2ccn(C)n2)cc1`, the Potency is reported as “inactive”.
With `CC(=O)Nc1ccc(NC(=O)CCCNC(=O)c2ccc(Cl)cc2)cc1` the Potency was “inactive”.
With `Cc1oc2cc(Br)c(O)c(Br)c2c1C(=O)c1ccccc1` the Potency was “inactive”.
With `Cc1ccc(-c2cc(=O)c3ccc(Cl)cc3[nH]2)cc1` the Potency was “inactive”.
In the case of `CSc1ncccc1C(=O)NC1CCCCCC1`, the Potency is reported as “inactive”.
For `CSCCC(NC(=O)c1ccccc1)C(=O)N1CCCCCCC1` (stereo not given), the Potency was “inactive”.
With `O=C(CNC(=O)c1cc(S(=O)(=O)N2CCOCC2)ccc1N1CCCC1)Nc1ccc(F)c(F)c1` the Potency was “inactive”.
For `Cc1ccc(C(=O)O)c(NC=O)c1OCc1ccccc1`, the Potency was “inactive”.
With `O=C(NCC1CCCO1)c1ccc(S(=O)(=O)Nc2ccc(F)cc2)cc1` (stereo not given) the Potency was “inactive”.
In the case of `Nc1nc(-c2sc3nc4c(cc3c2N)CCCC4)nc(N2CCOCC2)n1`, the Potency is reported as 6.51 µM (active).
In the case of `CCNc1nc(NCC)nc(N/N=C/c2ccc(O)c(OC)c2)n1`, the Potency is reported as “inactive”.
With `CCOc1cc(-c2cc(-c3ccc(NC(C)=O)cc3)nc(N)c2C#N)ccc1O` the Potency was 18.4 µM (active).
With `COc1ccccc1C(=O)NCC(=O)NCCSc1ccc(Br)cc1` the Potency was “inactive”.
With `CC(=O)OC1CCC2(C)C(=CCC3C4CC(=O)N(O)C(=O)C4(C)CCC32)C1` (stereo not given) the Potency was “inactive”.
In the case of `COc1ccc(/C=N/NC(=O)CNC(=O)c2ccc(S(=O)(=O)N3CCCC3)cc2)c(OC)c1`, the Potency is reported as “inactive”.
With `CC(=O)Nc1ccc(OCC(=O)NCc2ccc(C)cc2)cc1` the Potency was 1.16 µM (active).
For `CC(C)(C)OC(=O)N(Cc1ccccc1)Cc1ccc(OCc2cccc(NC(=O)c3ccccc3)c2)cc1`, the Potency was “inactive”.
For `CC(=O)c1cccc(-c2ccc(CN3C(CC(C)C)C(=O)N(Cc4cn(CC5CCCCC5)nn4)CCS3(=O)=O)cc2)c1` (stereo not given), the Potency was “inactive”.
In the case of `CCC1=Nc2cc(C(=O)NCCCN3CCOCC3)ccc2Sc2ccc(Br)cc21`, the Potency is reported as “inactive”.
With `N#Cc1nc(COc2ccc(-c3ccccc3)cc2)oc1NCc1cccnc1` the Potency was 7.94 µM (active).
With `Cc1ccc(NC(=O)C2CC(=O)N(c3ccc4c(c3)OCCO4)C2)cc1S(=O)(=O)N1CCCCCC1` (stereo not given) the Potency was “inactive”.
In the case of `CCN(C[C@H]1N[C@@](CC)(C(=O)OC)[C@H]2C(=O)N(C)C(=O)[C@@H]12)C(=O)Nc1ccc(F)cc1`, the Potency is reported as “inactive”.
With `CC(CC(=O)Nc1cc(C(F)(F)F)ccc1Cl)c1ccccc1` (stereo not given) the Potency was “inactive”.
For `CCN(CC)C(=O)[C@H]1CC(CC(=O)NCc2ccco2)C(=O)N2CCc3c([nH]c4ccccc34)[C@]12C` (stereo not given in full), the Potency was “inactive”.
In the case of `COC(=O)C1CCN(C(=O)COC(=O)c2cc(S(=O)(=O)N3CCOCC3)ccc2C)CC1`, the Potency is reported as “inactive”.
In the case of `CC(NC(=O)c1ccccc1)C(=O)Nc1ccccc1` (stereo not given), the Potency is reported as “inactive”.
For `Cc1nc2ccc(NC(=O)c3cccc(S(=O)(=O)N4CCOCC4)c3)cc2s1`, the Potency was “inactive”.
In the case of `O=C(COC(=O)CN1C(=O)C2CCCCC2C1=O)Nc1ccc(F)c(F)c1F` (stereo not given), the Potency is reported as “inactive”.
For `NC(=O)C1(N2CCCC2)CCN(Cc2ccccc2)CC1`, the Potency was “inactive”.
For `Cc1cccc(C)c1NC(=O)C(c1ccccc1)N1CC(=O)Nc2ccccc21` (stereo not given), the Potency was “inactive”.
For `O=C(O)CCn1cc(/C=C/C(=O)c2ccc(Cl)cc2)c(-c2cccc(Br)c2)n1`, the Potency was 4.11 µM (active).
For `O=C(N/N=C\c1cccnc1)c1cc(-c2ccccc2)nc2c(Cl)cccc12`, the Potency was 7.31 µM (active).
In the case of `CSc1nc2ccccc2c(=O)n1Cc1ccc(F)cc1`, the Potency is reported as “inactive”.
In the case of `COc1ccccc1CSc1nc2ccccc2[nH]1`, the Potency is reported as 8.2 µM (active).
For `CC(C)n1ncc2c(C(=O)Nc3ccc(CC#N)cc3)cc(C3CC3)nc21`, the Potency was “inactive”.
For `CC(=O)Nc1ccc(S(=O)(=O)NCC(=O)OCC(=O)c2ccc[nH]2)cc1`, the Potency was “inactive”.
